Here are results for 40 compounds from PubChem BioAssay (NCI).

Where “and” joins values, the source holds several entries; their conditions need not be identical. Equal values may be shown once. About 83,000 compounds went through this panel and 20% of them were active in at least one assay; those are over-represented in the sample as a whole.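 Activity criterion: percent growth below 10, measured after cells in 96-well plates were exposed to a single compound concentration for 48 hours.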 Calls of active or inactive are those of the source.

The first assay concerns HT29 colon. Description: NCI-60 one-dose screen, 48 h (100 = growth as untreated, 0 = no growth, -100 = all killed). The note with it: 1 µM. As to the method: Growth inhibition of the HT29 human tumor cell line is measured as a screen for anti-cancer activity. Cells are grown in 96 well plates and exposed to the test compound for 48 hours. Compounds are tested at a single concentration, which is 10^-5 M for most compounds. The reported endpoint is percent growth (GI% or GIPRCNT), where numbers from 0 - 100% represent growth inhibition, and numbers from -100% - 0 represent cell death. For example, a value of 40 represents 60% growth inhibition. A value of 0 means no net growth occurred over the course of the experiment. A value of -40 indicates 40% of cells at the beginning of the experiment died by the end of the experiment. A value of -100 means all cells are dead at the end of the experiment.
NCI-60 Human Tumor Cell Lines Screen was performed using the standard one-dose NCI protocol, which is described in more detail at https://dtp.cancer.gov/discovery_development/nci-60/default.htm.
Compounds with GIPRCNT values below 10 were considered active. Activity score was based on GIPRCNT using the following formula: […]
Score is 0 for GIPRCNT values of 100 or above, 50 for GIPRCNT values of 0, and 100 for GIPRCNT values of -100.
For `CC/C(=C(/c1ccc(O)cc1)c1ccc(OCCN(C)C(=O)COCCOCCNC(=O)Cc2ccc3c(c2)CN([C@@H]2CCC(=O)NC2=O)C3=O)cc1)c1ccccc1`, the growth was 102% (inactive).

Still in this assay, the particulars now being: 10 µM.
In the case of `CC/C(=C(/c1ccc(O)cc1)c1ccc(OCCN(C)C(=O)COCCOCCNC(=O)Cc2ccc3c(c2)CN([C@@H]2CCC(=O)NC2=O)C3=O)cc1)c1ccccc1`, the growth was 83% (inactive).

Still in this assay, the particulars now being: 10 µM unless noted.
Turning to `Cc1ccc(Cl)cc1NC(=O)Nc1nc2ccc([N+](=O)[O-])cc2s1`, the growth is -18.9% (active).
Turning to `CC[C@]12C=CCN3CC[C@@]4(c5ccc(OC)cc5N(C)[C@H]4[C@@](O)(C(=O)OC)[C@@H]1OC(=O)CCC[P+](c1ccc(OC)cc1)(c1ccc(OC)cc1)c1ccc(OC)cc1)[C@@H]32`, the growth was -84.3% (active).
The same measure, in the same setting: the value for `CN(C)CCCNC(=S)Nc1ccc(/C=C/c2ccc(Cl)cc2)cc1` was -51.4% (active).
The same measure, in the same setting: the value for `O=C(N/N=C/c1c[nH]c2ccccc12)Nc1ccc(F)c(Cl)c1` was 33.5% (inactive); that for `NS(=O)(=O)c1ccc(N2N=C(c3ccc(NC(=O)Nc4ccccc4)cc3)CC2c2ccc(Br)cc2)cc1` (stereo unspecified) was -57% (active).
As to `CC1=NN(C2=NC(=O)C(CC(=O)Nc3ccccc3C(F)(F)F)S2)C(c2ccc(N(C)C)cc2)C1` (stereo unspecified), the growth was 40.8% (inactive).
For the compound `COc1ccccc1/C=C/c1cccc(NC(=S)NCCCCN(C)C)c1`, the growth was -59% (active).
Turning to `Cc1cc(=O)oc2cc(OCC(O)CNN3C(=O)c4cccc5c(N6CCN(C)CC6)ccc(c45)C3=O)ccc12` (stereo unspecified), the growth is 89.6% (inactive).
On the same count and under the same terms, as for `O=C(N/N=C/c1ccc(Cl)o1)c1[nH]c2ccc(Br)cc2c1-c1ccccc1`, the figure is -34.6% (active); as for `CCOC(=O)/C(F)=C/C1CC1CCc1ccc(OCC)cc1` (stereo unspecified), 58.5% (inactive).
Same read-out and setting: the value for `O=C(NNC(=O)c1ccc(OCc2nc3ccc(Cl)cc3[nH]2)cc1)Nc1ccc(Cl)c(Cl)c1` was 67.2% (inactive); that for `Fc1ccccc1CNc1nc(SCCN2CCOCC2)nc2c1cnn2CC(Cl)c1ccc(Br)cc1` (stereo unspecified) was -33.6% (active).
The same measure, in the same setting: the value for `S=C(Nc1ccccc1)Nc1ccc(OCc2nc3ccc(Cl)cc3[nH]2)cc1` was 105% (inactive); that for `O=CNc1ccc(-n2cnc3cc(-c4ccc(O)cc4)ccc32)cc1` was 111% (inactive); that for `CN(C)C(=O)c1cc(-c2ccc3ncnc(N4CCc5cc(F)c(Cl)cc54)c3c2)cnc1N` was -68.6% (active).
For `CCN1C(=O)N(CC)C2NNC(Sc3c(C(=O)O)c4ccccc4n(CC(C)C)c3=O)=NC21` (stereo unspecified), the growth is -8.58% (active).
Still for that read-out and setting: the value for `O=C(Cc1c(-c2cccc([N+](=O)[O-])c2)n(-c2ncnc3c2c(-c2ccccc2)c(-c2ccccc2)n3Cc2ccccc2)[nH]c1=O)c1ccc(Cl)c(Cl)c1` was 37% (inactive); that for `COc1cc(CNC(=O)[C@]23CCC(C)(C)CC2C2=CCC4[C@@]5(C)CCC(OC(C)=O)C(C)(C)C5CC[C@@]4(C)[C@]2(C)CC3)ccc1OCc1cn(-c2ccc(Cl)cc2Cl)nn1` (stereo partly specified) was 98% (inactive).
The same measure, in the same setting: the value for `CN(C)CCOc1ccc(C(=O)C2[C@H](c3ccc(Cl)cc3)[C@@H](c3ccccc3)NC23C(=O)Nc2ccc(Cl)cc23)cc1` (stereo partly specified) was -93.7% (active); that for `O=C(CCl)Nc1ccc(C(=O)/C=C/c2cc3ccccc3nc2Cl)cc1` was 2.8% (active) and 65% (inactive).
Still for that read-out and setting: as for `Nc1cc2ccccc2c(=O)n1NC(=O)c1ccccc1`, the figure is 113% (inactive); as for `Cc1oc(-c2ccccc2)nc1CN[C@@H]1C[C@@H]2C[C@H]([C@H]1C)C2(C)C`, 7.34% (active).
On to `FC(F)(F)c1cc2c(Cl)ncnc2n1CCN1CCCCC1`, for which the growth is 56.2% (inactive).
Turning to `Clc1ccc2c(NCCNC34CC5CC(CC(C5)C3)C4)ccnc2c1`, the growth was -50.8% (active).
The same measure, in the same setting: as for `CN1CCN(CCS(=O)(=O)Nc2cc(-c3ccc4ncnc(Nc5ccc(F)c(Cl)c5)c4c3)cnc2Cl)CC1`, the figure is 12% (inactive); as for `CN1C(=O)/C(=C\C(=O)c2cc3ccccc3oc2=O)c2ccccc21`, 93.4% (inactive).
The same measure, in the same setting: the value for `COc1cc(C2C(C(=O)OCc3ccccc3)=C(C)Nc3nc4ccccc4n32)cc(OC)c1OC` (stereo unspecified) was 37.3% (inactive).
For `CN(C)c1nc(NCCNS(=O)(=O)c2ccc(C(=O)/C=C/c3ccc(C(F)(F)F)cc3)cc2)nc(N2CCOCC2)n1`, the growth was -73% (active).
Same read-out and setting: the value for `O=C(COc1ccc(/C=C2/C(=O)Nc3ccc(Cl)cc32)cc1)Nc1ccc(Br)cc1` was -51.3% (active); that for `Cc1cc(C2(c3cc(C)c(OCC(O)CNc4c(C)n(C)n(-c5ccccc5)c4=O)cc3C(C)C)OC(=O)c3ccccc32)c(C(C)C)cc1OCC(O)CNc1c(C)n(C)n(-c2ccccc2)c1=O` (stereo unspecified) was 13.4% (inactive); that for `CCCCCCCCCCCCCCCCCC(=O)Nc1ccc(OC)cc1` was 104% (inactive).
As for `Cn1cc(-c2cc(N)n3nc(-c4c[nH]c5ccc(Cl)cc45)cc3n2)c2cccnc21`, the growth is -44.7% (active).
Same read-out and setting: the value for `FC(F)(F)c1cc2c(Cl)ncnc2n1CCN1CCOCC1` was 81.2% (inactive); that for `COc1sc(/C=N/NC(=O)c2[nH]c3ccc(Br)cc3c2-c2ccccc2)cc1Br` was -26.9% (active); that for `CNS(=O)(=O)N1CCc2c(Br)c3c(c(OC)c2C1CCc1ccccc1)OCO3` (stereo unspecified) was -25.4% (active).
Turning to `Cc1nc2sccn2c1-c1nnc(SCC(C)C)o1`, the growth is 79.9% (inactive).
As for `COc1ccc(C(=O)c2c(N)c(C#N)cn2-c2ccc([N+](=O)[O-])cc2)cc1`, the growth is 102% (inactive).
Same read-out and setting: as for `COc1ccc2[nH]c(O)c(N=Nc3nc(-c4ccc(Br)cc4)cs3)c2c1`, the figure is 12.8% (inactive); as for `O=C1CCC(N2C(=O)c3cccc(NCCOCCOCCOCCC(=O)NCCCC(=O)NC(c4ccc5c(c4)OCO5)c4cc(Cl)c5cccnc5c4O)c3C2=O)C(=O)C1` (stereo unspecified), 28.5% (inactive).
